In PubChem BioAssay (NCI):
About 79,000 compounds went through this panel and 15% of them were active in at least one assay; those are over-represented in the sample as a whole. Calls of active or inactive are those of the source. No stated cut-off is given here; in the data, active means growth inhibition above about 70%; inactive means the rest.

How the values were obtained:
[1] = NCI Yeast Anticancer Drug Screen. Data for the rad50 strain (AID 155);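 further: 0% = growth of vehicle-only cultures of the same strain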; details: S. cerevisiae rad50 strain growth inhibition, stronger effect = higher value
Procedure, shortened: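 Relative growth inhibition (compound vs vehicle) was measured in yeast with a defined repair-gene alteration.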

[2] = NCI Yeast Anticancer Drug Screen. Data for the mec2-1 strain (AID 157); details: S. cerevisiae mec2-1 strain, stronger effect = higher value
Procedure, shortened: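 mec2-1 yeast strain, carrying an alteration in DNA damage repair or cell cycle control, was exposed to compounds; growth inhibition was measured relative to vehicle-treated controls.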

[3] = NCI Yeast Anticancer Drug Screen. Data for the sgs1 mgt1 strain (AID 161);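 further: 0% = growth of cultures given vehicle only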; details: S. cerevisiae sgs1 mgt1 strain, stronger effect = higher value
Procedure, shortened: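 Growth of a repair-deficient yeast mutant was monitored after compound treatment and expressed as inhibition relative to vehicle-treated cultures.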

[4] = NCI Yeast Anticancer Drug Screen. Data for the cln2 rad14 strain (AID 165);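 further: 0% = growth equal to vehicle treated cultures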; details: S. cerevisiae cln2 rad14 strain, stronger effect = higher value
Procedure, shortened: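 Yeast carrying cln2 and rad14 alterations (cell cycle control and DNA damage repair) were exposed to compounds. Growth inhibition was measured against vehicle-treated controls.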

[5] = NCI Yeast Anticancer Drug Screen. Data for the bub3 strain (AID 167); details: S. cerevisiae bub3 mutant strain, stronger effect = higher value
Procedure, shortened: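 Screening used yeast with an engineered genetic alteration affecting cell cycle control. Compound-exposed cultures were compared with vehicle cultures, and reduced growth was taken as inhibition.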

[6] = NCI Yeast Anticancer Drug Screen. Data for the mlh1 rad18 strain (AID 175); details: S. cerevisiae mlh1 rad18 strain growth inhibition, stronger effect = higher value
Procedure, shortened: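 Growth inhibition of the yeast strain was measured after compound exposure and expressed relative to vehicle-treated controls. The strain carries defined defects in DNA damage repair.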

[7] = at 5.0 µM (retest, dose inferred, filed as 0.5)
[8] = at 50.0 µM (retest, dose inferred, filed as 5.0)

Measured: growth inhibition

CSc1ncccc1C(=O)[O][Sn]([c]1ccccc1)([c]1ccccc1)[c]1ccccc1
active: [1]; [7] 100% | [1]; [8] 99% | [1]; at 50.0 µM 97.3% | [2]; [7] 100% | [2]; [8] 99% | [2]; at 50.0 µM 97.9% | [3]; [7] 100% | [3]; [8] 99% | [3]; at 50.0 µM 97.7% | [4]; [7] 99% | [4]; [8] 99% | [4]; at 50.0 µM 86.7% | [5]; [7] 99% | [5]; [8] 99% | [5]; at 50.0 µM 97.5% | [6]; [7] 99% | [6]; [8] 99% | [6]; at 50.0 µM 96.8%

c1ccc(N/N=C(/CC/C(=N\Nc2ccccc2)c2ccccc2)c2ccccc2)cc1
active: [1]; [8] 77% | [1]; at 50.0 µM 95.5% | [2]; [8] 90% | [2]; at 50.0 µM 97% | [3]; [8] 82% | [3]; at 50.0 µM 97.2% | [4]; [8] 81% | [5]; [8] 89% | [5]; at 50.0 µM 95.9% | [6]; [8] 92% | [6]; at 50.0 µM 97.5%
inactive: [1]; [7] 6% | [2]; [7] 4% | [3]; [7] -13% | [4]; [7] -13% | [4]; at 50.0 µM 47.8% | [5]; [7] -5% | [6]; [7] 18%

CCOC(=O)C(Br)C(Br)c1cccc([N+](=O)[O-])c1 (stereo not given)
active: [1]; [7] 97% | [1]; [8] 99% | [1]; at 50.0 µM 99.7% | [2]; [7] 93% | [2]; [8] 100% | [2]; at 50.0 µM 99.8% | [3]; [7] 99% | [3]; [8] 100% | [3]; at 50.0 µM 99.7% | [4]; [7] 92% | [4]; [8] 99% | [4]; at 50.0 µM 98% | [5]; [7] 98% | [5]; [8] 99% | [5]; at 50.0 µM 99.5% | [6]; [7] 98% | [6]; [8] 99% | [6]; at 50.0 µM 99.6%

O=c1c(NO)c([N+](=O)[O-])cnn1-c1ccccc1
inactive: [1]; [7] 25% | [1]; [8] 51% | [1]; at 50.0 µM 14.5% | [2]; [7] 8% | [2]; [8] 18% | [2]; at 50.0 µM 2.4% | [3]; [7] -7% | [3]; [8] -2% | [3]; at 50.0 µM 29.4% | [4]; [7] 13% | [4]; [8] 31% | [4]; at 50.0 µM 34.4% | [5]; [7] -2% | [5]; [8] 28% | [5]; at 50.0 µM -3.6% | [6]; [7] -23% | [6]; [8] -5% | [6]; at 50.0 µM -0.5%

Clc1ccc(CN2CCCN(Cc3ccc(Cl)cc3)C2C2CCC=CO2)cc1 (stereo not given)
inactive: [1]; [7] 4% | [1]; [8] 19% | [1]; at 50.0 µM 66.1% | [2]; [7] -18% | [2]; [8] 17% | [2]; at 50.0 µM 24.5% | [3]; [7] -17% | [3]; [8] 42% | [4]; [7] -4% | [4]; [8] 7% | [4]; at 50.0 µM 46.9% | [5]; [7] 6% | [5]; [8] 17% | [5]; at 50.0 µM 56.3% | [6]; [7] -14% | [6]; [8] 36% | [6]; at 50.0 µM 45%
active: [3]; at 50.0 µM 72.6%

N#CC(C#N)=C1CCC(CC2CCCCC2)CC1 (stereo not given)
inactive: [1]; [7] -117% | [2]; [7] -49% | [3]; [7] -60% | [4]; [7] -56% | [5]; [7] -58% | [6]; [7] -92%
active: [1]; [8] 96% | [1]; at 50.0 µM 98.6% | [2]; [8] 96% | [2]; at 50.0 µM 98.6% | [3]; [8] 96% | [3]; at 50.0 µM 98% | [4]; [8] 97% | [4]; at 50.0 µM 98.5% | [5]; [8] 97% | [5]; at 50.0 µM 98% | [6]; [8] 96% | [6]; at 50.0 µM 98.5%

COc1ccccc1C1SC(c2ccccc2)(c2ccccc2)OC1=O (stereo not given)
active: [1]; at 50.0 µM 84.6% | [3]; at 50.0 µM 80.2% | [4]; at 50.0 µM 84.8% | [5]; at 50.0 µM 85.9% | [6]; at 50.0 µM 80.9%
inactive: [1]; [7] -2% | [1]; [8] -9% | [2]; [7] -2% | [2]; [8] -4% | [2]; at 50.0 µM 50.1% | [3]; [7] 12% | [3]; [8] -2% | [4]; [7] -2% | [4]; [8] -7% | [5]; [7] -1% | [5]; [8] 16% | [6]; [7] 0% | [6]; [8] -6%

CC([N+](=O)[O-])C1(O)C(=O)c2cccc3cccc1c23 (stereo not given)
active: [2]; [8] 100% | [3]; [8] 96% | [4]; at 50.0 µM 76.7% | [5]; [8] 91% | [6]; [8] 86% | [6]; at 50.0 µM 74.5%
inactive: [1]; [7] -7% | [1]; [8] 55% | [1]; at 50.0 µM 64.2% | [2]; [7] 0% | [2]; at 50.0 µM 58.5% | [3]; [7] 11% | [3]; at 50.0 µM 42.2% | [4]; [7] 4% | [4]; [8] 42% | [5]; [7] 14% | [5]; at 50.0 µM 68.8% | [6]; [7] 26%

CC(C)(CN1CCCCC1)C(=O)/C=C/c1ccc(Cl)c(Cl)c1
inactive: [1]; [7] 60% | [2]; [7] 27% | [3]; [7] 31% | [4]; [7] 28% | [5]; [7] 47% | [6]; [7] 52%
active: [1]; [8] 97% | [1]; at 50.0 µM 93.3% | [2]; [8] 98% | [2]; at 50.0 µM 94.7% | [3]; [8] 96% | [3]; at 50.0 µM 93.2% | [4]; [8] 96% | [4]; at 50.0 µM 91.8% | [5]; [8] 96% | [5]; at 50.0 µM 92.9% | [6]; [8] 97% | [6]; at 50.0 µM 92.7%

CCC(C(=O)C(C)C(O)C(C)CCc1ccc(C)c(O)c1C(=O)O)C1OC(CC)(C2CCC(O)(CC)C(C)O2)CC1C (stereo not given)
inactive: [1]; [7] 28% | [2]; [7] 56% | [3]; [7] 40% | [5]; [7] 64% | [6]; [7] 28%
active: [1]; [8] 96% | [1]; at 50.0 µM 88.2% | [2]; [8] 98% | [2]; at 50.0 µM 90.7% | [3]; [8] 97% | [3]; at 50.0 µM 90% | [4]; [7] 73% | [4]; [8] 98% | [4]; at 50.0 µM 89.2% | [5]; [8] 98% | [5]; at 50.0 µM 88.7% | [6]; [8] 97% | [6]; at 50.0 µM 88.2%
